Results filed as inconclusive are left out. Entries that show only a call come without a potency. Active and inactive are the calls of the source. The call rests on the fitted dose curve; in most records, active means well fitted cell-killing curve with a large enough effect; inconclusive means small, poorly fitted or top-dose-only effect, or effect the other way; inactive means no such curve, though single readings can be large or run the other way.
Potency means the concentration at half of the fitted maximal effect.

The assay can be described thus: Quantitative High-Throughput drug screen in 47 multiple myeloma cell lines against the NCATS MIPE library collection: KMS20_JCRB cell viability assay (AID 1918973). Further: nearly all actives have a fitted effect of over 45% in size. To be noted: CellTiter-Glo ATP, 48 h; series mostly up to 45.8 µM. The source says: PI: Beverly A. Mock Ph.D.
Laboratory of Cancer Biology and Genetics,
Center for Cancer Research, National Cancer Institute,
National Institute of Health, Bethesda, Maryland
Drug resistance and disease progression are common in multiple myeloma (MM) patients, underscoring the need for new therapeutic combinations. […] We hypothesized that effective combinations would reduce MYC expression and enhance p16 activity. […] These preclinical data identify potentially useful drug combinations for evaluation in drug-resistant MM and reveal potential mechanisms of combined drug sensitivity.
Described herein is the primary MIPE qHTS used to cherrypick compounds. Validated compounds were then further tested for potential synergistic activiy.
[1] Peat TJ, Gaikwad SM, Dubois W, Gyabaah-Kessie N, Zhang S, Gorjifard S, Phyo Z, Andres M, Hughitt VK, Simpson RM, Miller MA, Girvin AT, Taylor A, Williams D, D'Antonio N, Zhang Y, Rajagopalan A, Flietner E, Wilson K, Zhang X, Shinn P, Klumpp-Thomas C, McKnight C, Itkin Z, Chen L, Kazandijian D, Zhang J, Michalowski AM, Simmons JK, Keats J, Thomas CJ, Mock BA. Drug combinations identified by high-throughput screening promote cell cycle transition and upregulate Smad pathways in myeloma. Cancer Lett. 2023 Aug 1;568:216284. doi: 10.1016/j.canlet.2023.216284. Epub 2023 Jun 24. PMID: 37356470; PMCID: PMC10408729.
SEQUENCE No. (e.g., 1, 2, 3, etc.); […] (e.g., Cells, Incubation, Reagent, etc.); VALUE and DESCRIPTION.
1; Cells; 5 uL; white, solid bottom 1536-well Greiner assay plate.
2; Compounds; 23 nL; Kalypsis pin tool (Wako USA) equipped with a 1536-well pin head to transfer to the assay plates.
3; Incubation; 48 hours; 37C incubation.
4; Reagent;5uL; CellTiter Glo (Promega).
5; Detector; 425V; Luminescence; Viewlux PerkinElmer.
NOTES (numbers refer to Sequence numbers above)
1. The cell-based screening methods employed in this study were like those previously published. Briefly, the corresponding myeloma cell lines were screened in 1,536-well plates with 500 cells, 5-uL per well for inhibition of cell viability (assessed by measuring ATP levels with CellTiterGlo).
2. NCATS MIPE 4.0 library of approved and investigational drugs were added using the Kalypsis pin tool. Wells treated with DMSO only for 100% viability and media only wells for 0% viability were used as controls.
3. The assay plates were covered and incubated for 48 hours in a 37C, 5% CO2 incubator with controlled humidity.
4. After 48 hours, CellTilter-GloTM luminescent substrate mix (Promega) reagent was added to the assay plate and plates we incubated for 5 min at room temperature.
5. Signal was measured as median relative luminescence units on a ViewLux (PerkinElmer) multiplate reader.
[1] Heske CM, Davis MI, Baumgart JT, Wilson K, Gormally MV, Chen L, Zhang X, Ceribelli M, Duveau DY, Guha R, Ferrer M, Arnaldez FI, Ji J, Tran HL, Zhang Y, Mendoza A, Helman LJ, Thomas CJ. Matrix Screen Identifies Synergistic Combination of PARP Inhibitors and Nicotinamide Phosphoribosyltransferase (NAMPT) Inhibitors in Ewing Sarcoma. Clin Cancer Res. 2017 Dec 1;23(23):7301-7311. doi: 10.1158/1078-0432.CCR-17-1121. Epub 2017 Sep 12. PMID: 28899971; PMCID: PMC6636827.
In general terms: Cellular ATP, detected with luciferase, serves as a proxy for viable cell number.
`Cn1c(=O)c2c(ncn2CC(O)CO)n(C)c1=O` (stereo not given): the Potency entry is “inactive”.
`COc1cc(NCc2ccc3nc(N)nc(N)c3c2C)cc(OC)c1OC`: the Potency is 7.43 µM (active).
As for `C[C@@H]1C[C@H]2[C@@H]3CCC4=CC(=O)C=C[C@]4(C)[C@@]3(Cl)[C@@H](O)C[C@]2(C)[C@@]1(OC(=O)c1ccco1)C(=O)CCl`, the Potency was 7.43 µM (active).
In the case of `O=S(=O)(O)CCS`, the Potency result was “inactive”.
Consider `Nc1ccc(S(=O)(=O)Nc2ccccn2)cc1`, for which the Potency result was “inactive”.
In the case of `C[C@]12C=CC(=O)C=C1CC[C@@H]1[C@@H]2C(=O)C[C@@]2(C)[C@H]1CC[C@]2(O)C(=O)CO`, the Potency was 0.129 µM (active).
As to `C[C@@H](NCCCc1cccc(C(F)(F)F)c1)c1cccc2ccccc12`, the Potency result was “inactive”.
Regarding `CCCCCCNC(=O)n1cc(F)c(=O)[nH]c1=O`, the Potency result was “inactive”.
For `CC(C)(C#N)c1cc(Cn2cncn2)cc(C(C)(C)C#N)c1`, the Potency result was “inactive”.
Consider `CC1=C(C(=O)O)N2C(=O)[C@@H](NC(=O)C(N)c3ccccc3)[C@H]2SC1` (stereo not given in full), for which the Potency result was “inactive”.
For `C1CCC(C(CC2CCCCN2)C2CCCCC2)CC1` (stereo not given), the Potency was 6.62 µM (active).
Take `CC(C)NCC(O)c1ccc(NS(C)(=O)=O)cc1` (stereo not given): the Potency entry was “inactive”.
As for `Oc1c(Cl)cc(Cl)c2cccnc12`, the figure is 11.8 µM (active); as for `NC1(c2ccc(-c3nc4ccn5c(=O)[nH]nc5c4cc3-c3ccccc3)cc2)CCC1`, 5.26 µM (active).
On to `CCn1cc(C(=O)O)c(=O)c2cc(F)c(N3CCNCC3)cc21`, for which the Potency result is “inactive”.
The figure for `COc1nc(N)nc2c1ncn2[C@@H]1O[C@H](CO)[C@@H](O)[C@@H]1O` is 23.5 µM (active); for `CCCc1cc(C(N)=S)ccn1` it is “inactive”.
Regarding `CCOC(=O)[C@H](CCc1ccccc1)N[C@H]1CCc2ccccc2N(CC(=O)O)C1=O`, the Potency is 5.9 µM (active).
Take `CNS(=O)(=O)Cc1ccc2[nH]cc(CCN(C)C)c2c1`: the Potency entry is “inactive”.
As for `C#CCN[C@@H]1CCc2ccccc21`, the entry is “inactive”.
Take `Cn1nnc2c(C(N)=O)ncn2c1=O`: the Potency result was “inactive”.
Turning to `CCOCC(O)COc1ccc(NC(=O)CC[S+](C)C)cc1` (stereo not given), the Potency result is “inactive”.
As for `CC(=O)Oc1ccccc1C(=O)Nc1ncc([N+](=O)[O-])s1`, the figure is 8.55 µM (active); as for `CC(N)C12CC3CC(CC(C3)C1)C2` (stereo not given), “inactive”; as for `OCc1ccc(-c2nn(Cc3ccccc3)c3ccccc23)o1`, 1.87 µM (active).
In the case of `CN(CCOc1ccc(CC2SC(=O)NC2=O)cc1)c1ccccn1` (stereo not given), the Potency result is “inactive”.
On to `Cc1cc(NS(=O)(=O)c2ccc(N)cc2)no1`, for which the Potency result is “inactive”.
As for `Nc1nc(=S)c2[nH]cnc2[nH]1`, the figure is 1.32 µM (active); as for `NS(=O)(=O)c1cc2c(cc1Cl)NC(C(Cl)Cl)NS2(=O)=O` (stereo not given), “inactive”.
For the compound `CC(C)C1CCC(C(=O)N[C@H](Cc2ccccc2)C(=O)O)CC1` (stereo not given in full), the Potency entry was “inactive”.
As for `Nc1[nH]c(=O)ncc1F`, the entry is “inactive”; as for `CCn1cc(C(=O)O)c(=O)c2cc(F)c(N3CCNCC3)nc21`, “inactive”.
Regarding `O=C(O)c1cccnc1`, the Potency result was “inactive”.
With `NC(=O)c1cccc(N)c1`, the Potency result was “inactive”.
As for `N[C@@H](C(=O)N[C@@H]1C(=O)N2C(C(=O)O)=C(Cl)CS[C@H]12)c1ccccc1`, the entry is “inactive”; as for `CCCc1nc(C)c2c(=O)[nH]c(-c3cc(S(=O)(=O)N4CCN(CC)CC4)ccc3OCC)nn12`, 11.8 µM (active).
In the case of `O=C(O)C1CCCN(CCC=C(c2ccccc2)c2ccccc2)C1` (stereo not given), the Potency result was “inactive”.
`COc1cc2nc(N3CCCN(C)CC3)nc(NC3CCN(Cc4ccccc4)CC3)c2cc1OC`: the Potency was 0.833 µM (active).
For `CNC1CCCN(c2c(F)cc3c(=O)c(C(=O)O)cn(C4CC4)c3c2OC)C1` (stereo not given), the Potency entry was “inactive”.
In the case of `CCOC(=O)c1ccc(C#Cc2ccc3c(c2)C(C)(C)CCS3)nc1`, the Potency entry was “inactive”.

Source of the values: PubChem BioAssay (NCATS).
